The values that follow come from the supplement of paper PMC6555819.

Holding throughout (test): PBM binding z-score (relative to random genomic background probes); higher = stronger binding; sequences stand for … in GC…GCGATTGACAGCGTAGAATGAAGG
The subject of assay [1] is FXR:RXRa (NR concentration 270 nM, RXRa partner concentration 90 nM). A digest of the protocol:
(§1)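 Scanned fluorescence from custom Agilent 4×180K protein-binding microarrays was regression-normalized. Binding z-scores use random background probes as reference. Ligand-free nuclear receptor dimers were incubated on the arrays for 1 h and detected with antibodies against each partner (one per run).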

The test system of assay [2] is LXRa:RXRa (NR concentration 270 nM, RXRa partner concentration 90 nM). A digest of the protocol:
as §1

For assay [3], the system named is LXRa homodimer (NR concentration 270 nM). A digest of the protocol:
as §1

In assay [4] the test system is LXRb:RXRa (NR concentration 270 nM, RXRa partner concentration 90 nM). A digest of the protocol: as §1
For assay [5], the system named is LXRb homodimer (NR concentration 270 nM). A digest of the protocol:
as §1

Assay [6] relates to PPARa:RXRa (NR concentration 270 nM, RXRa partner concentration 90 nM). A digest of the protocol:
as §1

For assay [7], the system named is PPARg:RXRa (NR concentration 180 nM, RXRa partner concentration 90 nM). A digest of the protocol: as §1
For assay [8], the system named is PPARg:RXRa 270nM:90nM, anti-RXR (NR concentration 270 nM, RXRa partner concentration 90 nM). A digest of the protocol: as §1
Assay [9] relates to PPARg:RXRa 30nM:10nM, anti-RXR (NR concentration 30 nM, RXRa partner concentration 10 nM). A digest of the protocol:
as §1

In assay [10] the test system is PPARg:RXRa 90nM:30nM, anti-RXR (NR concentration 90 nM, RXRa partner concentration 30 nM). A digest of the protocol: as §1
Assay [11] concerns PPARg:RXRa DBDmut IVT, anti-RXR (DBD mutation: RXRa K156A/R161A, NR concentration 270 nM, RXRa partner concentration 90 nM). A digest of the protocol:
as §1

The test system of assay [12] is PPARg:RXRa IVT, anti-PPARg (NR concentration 270 nM, RXRa partner concentration 90 nM). A digest of the protocol: as §1
In assay [13] the test system is PPARg DBDmut:RXRa IVT, anti-PPARg (DBD mutation: PPARg1 K132A/R137A, NR concentration 270 nM, RXRa partner concentration 90 nM). A digest of the protocol: as §1
Assay [14] has as its system PPARg DBDmut IVT, anti-PPARg (DBD mutation: PPARg1 K132A/R137A, NR concentration 270 nM). A digest of the protocol:
as §1

For assay [15], the system named is PPARg homodimer (NR concentration 180 nM). A digest of the protocol: as §1
Assay [16] deals with PXR:RXRa (NR concentration 270 nM, RXRa partner concentration 90 nM). A digest of the protocol:
as §1

Assay [17] relates to PXR homodimer (NR concentration 270 nM). A digest of the protocol:
as §1

For assay [18], the system named is RARa:RXR (NR concentration 270 nM, RXRa partner concentration 90 nM). A digest of the protocol: as §1
The subject of assay [19] is RARa homodimer (NR concentration 270 nM). A digest of the protocol: as §1
Assay [20] deals with RARb:RXRa (NR concentration 270 nM, RXRa partner concentration 90 nM). A digest of the protocol:
as §1

Turning to CGAACTAGGTCAGAACAGGACAATGAAGGATGAT, the PBM binding z-score is 1.42 in [1]; 1.2 in assay [2]; 0.0697 in assay [3]; 0.618 in [4]; -0.134 in assay [5]; 3.06 in assay [6]. Further, the PBM binding z-score in assay [7] came to 5.27; in assay [8], 4.32; in [9] it was 1.93; in assay [10], 3.26; in assay [11], 6.72; in [12], 7.28. Besides, the PBM binding z-score in assay [13] turned out to be 2.05; in assay [14], 0.683; in assay [15] it was 0.602; in assay [16] it was 1.23; in [17], 0.343; in assay [18], 0.703. Moreover, the results for the PBM binding z-score in assay [19] and in assay [20] were 0.399 and 2.98, respectively.

Regarding CGTAAAAGTTCAACTAAGGTAACGTAAAGCACGC, the PBM binding z-score worked out at 6.53 in [1]; 5.88 in [2]; 4.08 in [3]; 3.97 in [4]; 1.96 in assay [5]; 4.78 in assay [6]. In addition, the PBM binding z-score worked out at 2.86 in assay [7]; 3.53 in [8]; 1.02 in assay [9]; 2.58 in assay [10]; 0.183 in assay [11]; 1.6 in [12]. Also, the PBM binding z-score was 1.17 in assay [13]; 1.06 in [14]; 2.7 in assay [15]; 4.97 in assay [16]; 2.61 in [17]; 3.8 in [18]. The PBM binding z-score in assay [19] stood at 1.67; in assay [20], 5.13.

On to GGAACGAGGCCATTCGAGTTGATAGCATGGCGAT, for which the PBM binding z-score in [1] was 0.572; in assay [2], 0.106; in assay [3], -0.48; in assay [4] it was -0.483; in assay [5], -0.846; in assay [6] it was 0.013. For the same sequence, the PBM binding z-score in [7] was 0.591; in assay [8], 0.257; in assay [9], -0.557; in assay [10], -0.163; in [11], 2.23; in assay [12], 1.22. Further, the PBM binding z-score in [13] is -0.239; in [14], -0.906; in assay [15], -0.779; in [16], 1.73; in assay [17] it was 0.561; in assay [18], -0.0585. Also, the PBM binding z-score in assay [19] was -1.34; in assay [20] it was 0.94.

Consider TCATATAGGTACAGGTGAAAGTCGAACGATATGA, for which the PBM binding z-score was 0.652 in assay [1]; 0.533 in assay [2]; -0.0804 in assay [3]; 0.777 in [4]; -0.304 in assay [5]; 1.62 in [6]. Moreover, the PBM binding z-score in assay [7] was determined as 1.23; in assay [8], 2.41; in [9] it was 3.76; in assay [10], 2.76; in [11] it was 2.01; in [12], 1.83. Also, the PBM binding z-score is 1.45 in assay [13]; 1.06 in assay [14]; 0.632 in assay [15]; 0.509 in assay [16]; -0.0466 in [17]; 0.718 in assay [18]. The PBM binding z-score is 0.84 in assay [19] and 0.896 in assay [20].

For the sequence TAGCCTAGGTCATTGGGCCAATATAGTACGCATC, the PBM binding z-score was found to be 4.69 in assay [1]; 3.66 in [2]; 1.13 in assay [3]; 2.95 in assay [4]; 0.235 in [5]; 4.38 in [6]. Moreover, the PBM binding z-score was 4.57 in assay [7]; 4.16 in assay [8]; 1.53 in assay [9]; 3.46 in assay [10]; 3.03 in assay [11]; 4.13 in assay [12]. For the same sequence, the PBM binding z-score was 0.385 in assay [13]; 0.532 in assay [14]; 1.58 in assay [15]; 1.83 in assay [16]; -0.353 in assay [17]; 2.69 in [18]. In addition, the PBM binding z-score in assay [19] was -0.0412; in assay [20], 3.6.

As to GCACATAGGTAATACAAGGTGAAAGTCCGATTGT, the PBM binding z-score in assay [1] is 0.681; in [2], 2.96; in assay [3], 0.0603; in assay [4], 0.767; in assay [5] it was -0.39; in assay [6], 1.47. The PBM binding z-score was determined as 0.894 in assay [7]; 0.539 in [8]; 0.253 in [9]; 0.343 in assay [10]; 0.57 in assay [11]; 1.1 in [12]. Also, the PBM binding z-score in assay [13] was 0.738; in assay [14] it was 0.527; in assay [15], 0.516; in [16], 0.612; in assay [17] it was -0.214; in [18], 1.59. Also, the PBM binding z-score is 0.568 in [19] and 0.552 in assay [20].

ATCGAAAGGTCGCGGTGAGTATAGAGAAAGGGAA: the PBM binding z-score is 6 in [1]; 4.14 in assay [2]; 0.362 in [3]; 3.7 in [4]; 0.371 in [5]; 5.23 in assay [6]. Moreover, the PBM binding z-score stood at 4.84 in assay [7]; 4.74 in assay [8]; 1.65 in assay [9]; 3.31 in [10]; 0.748 in [11]; 2.76 in assay [12]. The PBM binding z-score in assay [13] is 0.634; in assay [14], 0.427; in assay [15] it was 1.87; in [16], 3.21; in [17], 0.401; in [18] it was 3.63. In addition, the PBM binding z-score was determined as 0.883 in [19] and 4.66 in assay [20].
